Experiment [1] has as its target Eukaryotic translation initiation factor 3 subunit A (UniProt P38249). Briefly: cross-link between two proteins; cross-linking mass spectrometry.
For experiment [2], the target named is Small ribosomal subunit protein uS8m (UniProt Q03799). The experiment is described as above.
In the next experiment the target is Histone H3 (UniProt P61830). Described as above.
For experiment [3], the target named is Small ribosomal subunit protein bS1m (UniProt Q02950). The experiment is described as above.
The target in experiment [4] is Nucleolar complex protein 14 (UniProt Q99207). Briefly: cross-link between two proteins.
For experiment [5], the target named is Something about silencing protein 10 (UniProt Q12136). Briefly: cross-link between two proteins.

Sequence of Eukaryotic translation initiation factor 3 subunit A (P38249 whole entry): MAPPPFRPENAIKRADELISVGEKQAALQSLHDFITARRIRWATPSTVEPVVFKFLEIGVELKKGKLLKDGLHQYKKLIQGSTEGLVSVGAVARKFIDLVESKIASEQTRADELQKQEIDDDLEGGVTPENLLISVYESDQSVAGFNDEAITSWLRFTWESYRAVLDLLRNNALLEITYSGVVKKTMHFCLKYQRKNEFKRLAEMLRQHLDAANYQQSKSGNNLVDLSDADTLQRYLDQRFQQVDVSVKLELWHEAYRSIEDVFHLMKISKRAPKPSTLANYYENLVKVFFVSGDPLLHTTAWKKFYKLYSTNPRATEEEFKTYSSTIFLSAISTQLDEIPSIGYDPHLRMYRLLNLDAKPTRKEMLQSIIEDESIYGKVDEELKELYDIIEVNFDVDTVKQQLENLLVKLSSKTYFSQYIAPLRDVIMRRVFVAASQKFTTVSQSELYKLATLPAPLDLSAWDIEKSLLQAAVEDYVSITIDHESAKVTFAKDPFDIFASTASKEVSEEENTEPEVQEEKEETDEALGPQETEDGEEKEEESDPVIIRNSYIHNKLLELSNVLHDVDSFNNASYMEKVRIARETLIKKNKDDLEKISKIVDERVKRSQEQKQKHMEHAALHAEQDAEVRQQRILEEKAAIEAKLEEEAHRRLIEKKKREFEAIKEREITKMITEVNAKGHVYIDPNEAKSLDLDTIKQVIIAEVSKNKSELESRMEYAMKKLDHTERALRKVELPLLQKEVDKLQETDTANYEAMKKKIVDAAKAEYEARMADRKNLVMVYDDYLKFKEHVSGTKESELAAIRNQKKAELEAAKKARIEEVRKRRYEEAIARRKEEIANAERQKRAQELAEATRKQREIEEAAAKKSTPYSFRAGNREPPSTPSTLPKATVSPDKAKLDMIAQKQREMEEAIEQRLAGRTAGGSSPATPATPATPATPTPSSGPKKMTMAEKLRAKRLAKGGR

With “Eukaryotic translation initiation factor 3 subunit B, P06103”, in experiment [1], the “listed as a hit” value was “yes”.

With “Small ribosomal subunit protein mS23, P40496”, the “listed as a hit” value in experiment [2] was “yes”.

Consider Histone H4, P02309, for which the “listed as a hit” value with Histone H3 is “yes”.

As to “Small ribosomal subunit protein bS18m, P40033”, the “listed as a hit” value in experiment [3] is given as “yes”.

On to “Ribosomal RNA small subunit methyltransferase NEP1, Q06287”, for which the “listed as a hit” value in experiment [4] and in experiment [5] was “yes” in each case.
